Source: PubChem
DT40 TDP1 no CPT = qHTS for Inhibitors of human tyrosyl-DNA phosphodiesterase 1 (TDP1): qHTS in cells in absence of CPT; DT40 Tdp1-/- hTDP1 cells, no CPT, ATP luminescence, 48 h; Potency, µM (top dose mostly 46.2 µM), without a hit: at the top dose activity change, negative = growth inhibition, usual class: inhibitors; hit rate 15% among 420,000; also: potency is read from the fitted curve at half-maximal effect; nearly all actives have a fitted effect of over 55% in size
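Seeded 400 DT40-hTDP1 cells/well (vehicle DMSO, no 20 nM CPT); pinned compounds; ≥48 hr at 37 °C; CellTiter-Glo luminescence as viability measure.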
HT1080NT lethal = qHTS for induction of synthetic lethality in tumor cells producing 2HG: qHTS for the HT-1080-NT fibrosarcoma cell line. HT-1080-NT fibrosarcoma viability, CellTiter-Glo ATP luminescence, 48 h. Potency, µM (titrated, usually from 46.1 µM), for inactives: at the highest dose activity, negative = less viability, usual class: cytotoxic. hit rate 1.6% among 360,000. AID 686970, 2013;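 also: NT is the 2HG producing partner of a matched IDH1 knockdown line; potency is read from the fitted curve at half-maximal effect; 0% = DMSO-treated cells and -100% = media-only wells without cells; nearly all actives have a fitted effect of over 55% in size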
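Fibrosarcoma NT cells, 750 per well in 5% FBS RPMI, were exposed to compound for 48 hours. Viability: CellTiter-Glo luminescence.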
IL1B secr inh = qHTS for Inhibitors of Inflammasome Signaling: IL-1-beta AlphaLISA Primary Screen. activity change, % at 57.5 µM. AID 743279, 2014. hit rate 4.7% among 360,000. THP-1 LPS/ATP IL-1B secretion, AlphaLISA, 16 h; stronger effect = lower value; in the data active = activity change below about -50%; inconclusive = mostly about -30% to -49%
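THP-1 cells pretreated 1 hr with compounds (up to 57.5 uM final), then stimulated with LPS (250 ng/mL final) plus ATP (1.25 mM final); secreted IL-1B measured by AlphaLISA after 16 hr, decreased signal indicating inhibition.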
TDP1 cell CPT = qHTS for Inhibitors of human tyrosyl-DNA phosphodiesterase 1 (TDP1): qHTS in cells in presence of CPT. chicken DT40 Tdp1-/-;hTDP1 cells + 20 nM CPT, ATP luminescence, 48 h. Potency, µM (titrated, usually from 46.2 µM), inactives show at the highest dose activity change, negative = growth inhibition, actives largely listed as inhibitors. hit rate 12% among 420,000; also: potency is read from the fitted curve at half-maximal effect; nearly all actives have a fitted effect of over 55% in size
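Chicken DT40 Tdp1-/- cells complemented with human TDP1, 400 cells/well, exposed to compounds plus 20 nM camptothecin for at least 48 h at 37 C; viability read as ATP content by CellTiter-Glo luminescence.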
HT1080 IDH1KD tx = qHTS for induction of synthetic lethality in tumor cells producing 2HG: qHTS for the HT-1080-IDH1KD cell line. HT-1080 IDH1 knockdown viability, ATP luminescence, 48 h. Potency, µM (highest dose often 46.1 µM), inactives show at the highest dose activity, negative = toxicity, most hits filed as cytotoxic. hit rate 2% among 360,000. AID 686971, 2013;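 also: potency is read from the fitted curve at half-maximal effect; 0% = DMSO wells and -100% = cell-free medium wells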
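HT-1080-IDH1KD cells (IDH1 knocked down), 750/well in RPMI with 5% FBS, treated with compound 48 h at 37 degrees C. Viability by CellTiter-Glo luminescence, normalised to DMSO and no-cell wells; concentration-response curves classed.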
* hit, by the source's call; u = inconclusive; x = not tested or not shown; [ ] = remark or other dose. Only some compounds are listed: those with a hit (about 19% of all), similar ones and a draw of the others. Unless noted, calls follow the shape of the dose curve; as a rule, active = well fitted curve in the direction sought with a large enough effect; inconclusive = small, poorly fitted or top-dose-only effect, or another doubt; inactive = no such curve, though single readings can be large; an effect the other way counts as inactive or inconclusive. Unless noted, % is scaled to controls: 0 for no effect and ±100 for the full control effect.

SMILES	DT40 TDP1 no CPT	HT1080NT lethal	IL1B secr inh	TDP1 cell CPT	HT1080 IDH1KD tx
COc1ccc(CCNC(=O)CSc2ccc3ccccc3c2)cc1OC	u	1%	2	u	2%
CC(C)(C)NC(=O)C(c1ccccn1)N(C(=O)C1CSC(=O)C1)c1cccc(F)c1 (centres undefined)	-17%	3%	50	-18%	5%
C=C(C)CNC(=S)NN=C1c2ccccc2-c2ccccc21	u	0%	-22	u	-24%
CCCOC(=O)c1cccc(NC(=O)c2c(-c3ccccc3Cl)noc2C)c1	7.3µM*	x	x	7.3µM*	x
CCOC(=O)c1ccc(NC(=O)CCn2ccc(C)n2)cc1	-21%	x	x	3%	x
Cc1cccc(COC[C@H](Cc2ccccc2)N2CCN(C(=O)c3cccc(C)c3)CCC2=O)c1	u	u	-13	u	u
CCC(=O)Nc1nc(-c2ccc3c(c2)CC(C)N3S(C)(=O)=O)cs1 (centres undefined)	16µM*	-10%	-16	u	-11%
COc1ccc(/C=C/C(=O)c2ccc[nH]2)c(OC)c1OC	u	11%	-29	0%	11%
O=C(Nc1ccccc1)c1ccc(S(=O)(=O)NCc2cccnc2)cc1	u	-25%	9	-50%	-16%
CCNc1ncc2nc(-c3cc(F)cc(F)c3)c(=O)n(C3CC3)c2n1	3%	x	x	-11%	x
Cc1ccc(S(=O)(=O)N2C[C@]3(O)C[C@@H]4C(=O)N(c5ccccc5)C(=O)[C@@H]4C[C@]3(OC(=O)NCc3ccco3)C2)cc1	-29%	-9%	13	-1%	0%
CCOc1ccc(-n2c(N)c(C(=O)NCc3ccco3)c3nc4ccccc4nc32)cc1	18µM*	u	-96*	21µM*	u
Cc1ccc(OCC(=O)N/N=C/c2cccnc2)cc1C	-13%	9%	-13	-16%	9%
Cc1ccc(-c2nc3ccccc3[nH]2)cc1NC(=O)/C=C/c1ccco1	16µM*	u	u	u	u
COc1ccc(NC(=O)C2(C)CCN2Cc2cccc(OC)c2OC)cc1OC (centres undefined)	16µM*	5%	0	u	-1%
CCC(=O)Nc1sc(Cc2ccc3c(c2)OCO3)c(C)c1C(N)=O	u	-9%	0	u	-15%
COC(=O)[C@H](Cc1c[nH]c2ccccc12)NC(=O)Nc1ccccc1OC	-7%	-3%	-1	26%	-4%
Clc1ccc(-c2noc(-c3cccnc3N3CCN(c4ccccc4)CC3)n2)cc1	u	x	x	-33%	x
COc1ccccc1OCCSc1nc(-c2ccc(C(C)(C)C)cc2)nc2cc(=O)[nH]n12	u	x	x	13µM*	x
CCN(CC(=O)Nc1ccc(NC(C)=O)cc1)C(=O)CN1C(=O)NC(C)(c2ccc3ccccc3c2)C1=O (centres undefined)	16%	-9%	-4	-10%	0%
Cc1cn(-c2cc(C(=O)Nc3ccc(C)c(NC(=O)C(=O)c4c[nH]c5ccccc45)c3)cc(C(F)(F)F)c2)cn1	7.3µM*	u	3	8.2µM*	u
CCOc1ccc(CN(C)C(C)C(=O)NCc2ccccc2)cc1 (centres undefined)	u	6%	11	u	-3%
CN(C)S(=O)(=O)c1ccc(Nc2nc(C3CC3)nc3c2nnn3Cc2ccccc2Cl)cc1	8.2µM*	u	-10	9.2µM*	5.8µM*
N=C(N)c1ccc(N=Nc2c(O)ccc3c2[nH]c2ccccc23)cc1	7.3µM*	-8%	-97*	21µM*	-21%
Cc1cccc(NC(=S)N2CCN(c3ccccc3F)CC2)c1C	-11%	5%	2	-10%	3%
SMILES	DT40 TDP1 no CPT	HT1080NT lethal	IL1B secr inh	TDP1 cell CPT	HT1080 IDH1KD tx
O=C1CC(N(CCc2ccccc2)C(=S)Nc2cc(Cl)ccc2Cl)C(=O)N1c1c(Cl)cccc1Cl (centres undefined)	10µM*	-22%	-6	16µM*	-13%
Cc1csc(SCC(=O)c2cc(C)n(Cc3cccs3)c2C)n1	-78%	-10%	-1	18µM*	u
COc1ccc(CNC(=O)c2ccc(-c3nc(CSc4ccccc4)c(C)o3)cc2)cc1	-24%	x	x	-30%	x
O=c1cc(Cc2nnc(SCc3ccccc3)n2-c2ccc(Cl)cc2)[nH]c(=O)[nH]1	29%	0%	7	-3%	2%
COc1ccc(CNC(=O)Cc2csc3nc(-c4ccc(F)cc4)cn23)cc1	u	x	x	21µM*	x
CCOC(=O)N1CCN(c2cc(N(C)CCO)c([N+](=O)[O-])c3nonc23)CC1	26%	3%	11	-9%	9%
Fc1ccc(F)c(CNc2ncnc3cc(Cl)ccc23)c1	15µM*	u	u	15µM*	u
CCc1ccc2c(c1)NC(c1cccnc1)=NC(c1ccc(C(C)(C)C)cc1)=N2	u	x	x	18µM*	x
CCN(CC)c1ccc(-c2nc(-c3ccccn3)no2)cc1[N+](=O)[O-]	16µM*	x	x	-7%	x
O=C(ONC1=NCCCCC1)c1ccc(Cl)cc1	15µM*	16µM*	-17	21µM*	23µM*
O=C(Nc1ccncc1)c1ccc(NS(=O)(=O)c2cccc(F)c2)cc1	21µM*	5%	35	u	-11%
O=C(NCCO)c1cc2c([nH]c3ccccc32)c(-c2ccccc2)n1	16µM*	-25%	u	u	-29%
CCCCn1nc(NC(=O)c2cccs2)c2cc3ccccc3nc21	18µM*	u	-94*	21µM*	u
OC(CN1CCN(C(c2ccccc2)c2ccccc2)CC1)c1ccc(Br)cc1 (centres undefined)	u	1%	-1	18µM*	0%
Cc1ccc(C)c2c1cc(C)c1nnc(SCC(=O)N3CCCc4ccccc43)n12	15µM*	0%	-1	u	-5%
COc1ccc(CCN2CC(C(=O)OCC(=O)N(C)Cc3ccccc3)CC2=O)cc1OC (centres undefined)	4%	3%	36	5%	-5%
O=C(CCc1nnc(Cc2c[nH]c3ccccc23)o1)NC(C1CC1)C1CC1	-20%	-2%	20	-8%	10%
CCN1CCN(c2ccc(S(=O)(=O)N3CCOCC3)cc2NC(=O)/C=C/c2ccc(OC)cc2OC)CC1	u	2%	-21	26µM*	-11%
COc1ccc(CCN2C(=O)N(c3cccc(C)c3)C(=O)C2CC(=O)Nc2ccccc2)cc1OC (centres undefined)	u	x	x	23µM*	x
COc1ccc(OC)c(CNC(=O)c2ccc(NC(=O)c3nsc4ccccc34)cc2)c1	18µM*	x	x	u	x
